# ± gives the standard deviation of the averaged measurements.
# Assays:
# DLD1 = experiment: nucleolar normality score relative to DMSO (fraction of DMSO control); RPE1 is a non-cancer human cell line; higher = more normal nucleoli (less nucleolar stress)
# Experimental: (§1)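 Selected screen hits were validated in hTERT lines (BJ5TA, CHON-002, RPE1) and cancer lines (DLD1, HCT116). Cells were immunostained for nucleolin and UBF and the nucleolar normality score was measured per field of view, with 4 fields per drug. Scores are normalized to each cell line's own DMSO control. Dose and time are not stated for this panel.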
# HCT116 = experiment: as above
# Experimental: as §1
structure (smiles),measurement,setting,value
CC[C@@]1(O)C(=O)OCc2c1cc1n(c2=O)Cc2cc3ccccc3nc2-1 [Camptothecin],nucleolar normality score,DLD1,0.402 ± 0.049
same,nucleolar normality score,HCT116,0.407 ± 0.015
